# According to PubChem BioAssay AID1159580 (chemical genetic matrix, 2015):
# The campaign covered roughly 5,500 compounds. About 2,000 (36%) were called active. Inconclusive results (about 18%) are left out. Some of the results follow. Values without a mark were called inactive. Cut-off read from the data, not from the text of the source: active = normalized growth mostly below about 0.91 (no sharp cut-off); inconclusive = no clear call, values can overlap the other calls; inactive = mostly above about 0.92.
# Experiment: chemical genetic growth profiling, strain panel (AID 1159580);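 note: tested at 20 µM; growth read once vehicle control cultures reached saturation at 30 °C; 1 = growth at the plate median or of vehicle wells; lower values mean less growth of the strain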
# Conditions: S. cerevisiae deletion strains, growth OD
# [1] = locus YAL040C, strain CLN3, stronger effect = lower value
# [2] = locus YCL061C, strain MRC1 (second series), stronger effect = lower value
# [3] = locus YDR363W, strain ESC2, stronger effect = lower value
# [4] = locus YER002W, strain NOP16, stronger effect = lower value
# [5] = locus YMR263W, strain SAP30, stronger effect = lower value
# [6] = locus YNL175C, strain NOP13, stronger effect = lower value
# [7] = locus YNL224C, strain SQS1, stronger effect = lower value
# [8] = locus YNL322C, strain KRE1, stronger effect = lower value
# [9] = locus YOR083W, strain WHI5 (second series), stronger effect = lower value
# [10] = locus YPL055C, strain LGE1, stronger effect = lower value
# [11] = locus YPL241C, strain CIN2, stronger effect = lower value
smiles,measurement,setting,value
CN=C(NC#N)Nc1ccc(C2=NNC(=O)CC2C)cc1 (stereo not given),normalized growth,[1],1.08
same,normalized growth,[2],0.999
same,normalized growth,"locus YDR150W, strain NUM1, stronger effect = lower value",1.01
same,normalized growth,[3],1.01
same,normalized growth,[4],0.986
same,normalized growth,"locus YGR078C, strain PAC10, stronger effect = lower value",1
same,normalized growth,[5],1
same,normalized growth,"locus YMR307W, strain GAS1, stronger effect = lower value",1
same,normalized growth,"locus YNL128W, strain TEP1, stronger effect = lower value",1
same,normalized growth,[6],0.995
same,normalized growth,"locus YNL197C, strain WHI3, stronger effect = lower value",0.994
same,normalized growth,[7],0.994
same,normalized growth,[8],0.986
same,normalized growth,[9],1
same,normalized growth,[10],0.996
same,normalized growth,[11],0.998
Cc1o[nH]c(=O)c1CC(N)C(=O)O (stereo not given),normalized growth,"locus YAL013W, strain DEP1, stronger effect = lower value",0.998
same,normalized growth,[1],1
same,normalized growth,[2],1
same,normalized growth,[3],1.01
same,normalized growth,[4],0.997
same,normalized growth,"locus YGR229C, strain SMI1, stronger effect = lower value",0.995
same,normalized growth,[5],0.999
same,normalized growth,"locus YNL153C, strain GIM3, stronger effect = lower value",0.989
same,normalized growth,[6],1
same,normalized growth,[7],1.01
same,normalized growth,[8],1.01
same,normalized growth,[9],0.982
same,normalized growth,[10],1
same,normalized growth,[11],1.01
COC1CC2CCC(C)C(O)(O2)C(=O)C(=O)N2CCCCC2C(=O)OC(C(C)CC2CCC(O)C(OC)C2)CC(=O)C(C)/C=C(\C)C(O)C(OC)C(=O)C(C)CC(C)/C=C/C=C/C=C/1C (stereo not given),normalized growth,"locus YAL021C, strain ccr4, stronger effect = lower value",0.0589 (active)
same,normalized growth,"locus YAL026C, strain drs2, stronger effect = lower value",0.0607 (active)
same,normalized growth,"locus YAL030W, strain snc1, stronger effect = lower value",0.057 (active)
same,normalized growth,"locus YBL061C, strain skt5, stronger effect = lower value",0.0636 (active)
same,normalized growth,"locus YBR009C, strain hhf1, stronger effect = lower value",0.0589 (active)
same,normalized growth,"locus YBR023C, strain chs3, stronger effect = lower value",0.0647 (active)
same,normalized growth,"locus YBR171W, strain sec66, stronger effect = lower value",0.0879 (active)
same,normalized growth,"locus YBR231C, strain swc5, stronger effect = lower value",0.0671 (active)
same,normalized growth,"locus YBR279W, strain paf1, stronger effect = lower value",0.061 (active)
same,normalized growth,"locus YCL011C, strain gbp2, stronger effect = lower value",0.0563 (active)
same,normalized growth,"locus YCL016C, strain dcc1, stronger effect = lower value",0.064 (active)
same,normalized growth,"locus YCL061C, strain MRC1, stronger effect = lower value",0.0664 (active)
same,normalized growth,"locus YCL069W, strain vba3, stronger effect = lower value",0.0634 (active)
same,normalized growth,"locus YCR088W, strain abp1, stronger effect = lower value",0.0633 (active)
same,normalized growth,"locus YDL005C, strain med2, stronger effect = lower value",0.105 (active)
same,normalized growth,"locus YDL040C, strain nat1, stronger effect = lower value",0.062 (active)
same,normalized growth,"locus YDR001C, strain nth1, stronger effect = lower value",0.062 (active)
same,normalized growth,"locus YDR069C, strain doa4, stronger effect = lower value",0.0638 (active)
same,normalized growth,"locus YDR137W, strain rgp1, stronger effect = lower value",0.108 (active)
same,normalized growth,"locus YDR159W, strain sac3, stronger effect = lower value",0.0822 (active)
same,normalized growth,"locus YDR195W, strain ref2",0.107 (active)
same,normalized growth,"locus YDR297W, strain sur2, stronger effect = lower value",0.0574 (active)
same,normalized growth,"locus YDR334W, strain swr1, stronger effect = lower value",0.0661 (active)
same,normalized growth,"locus YDR335W, strain msn5, stronger effect = lower value",0.0641 (active)
same,normalized growth,"locus YDR392W, strain spt3, stronger effect = lower value",0.0747 (active)
same,normalized growth,"locus YEL003W, strain gim4, stronger effect = lower value",0.0561 (active)
same,normalized growth,"locus YEL037C, strain rad23, stronger effect = lower value",0.06 (active)
same,normalized growth,"locus YEL061C, strain CIN8 (second series), stronger effect = lower value",0.0638 (active)
same,normalized growth,"locus YER015W, strain faa2, stronger effect = lower value",0.063 (active)
same,normalized growth,"locus YER016W, strain bim1, stronger effect = lower value",0.0636 (active)
same,normalized growth,"locus YER111C, strain swi4, stronger effect = lower value",0.0777 (active)
same,normalized growth,"locus YER155C, strain BEM2 (second series), stronger effect = lower value",0.0886 (active)
same,normalized growth,"locus YFR010W, strain ubp6, stronger effect = lower value",0.0722 (active)
same,normalized growth,"locus YGL167C, strain pmr1, stronger effect = lower value",0.106 (active)
same,normalized growth,"locus YGL173C, strain kem1, stronger effect = lower value",0.0674 (active)
same,normalized growth,"locus YGL227W, strain vid30, stronger effect = lower value",0.0637 (active)
same,normalized growth,"locus YGL240W, strain doc1, stronger effect = lower value",0.0777 (active)
same,normalized growth,"locus YGL253W, strain hxk2, stronger effect = lower value",0.0553 (active)
same,normalized growth,"locus YHR013C, strain ard1, stronger effect = lower value",0.0984 (active)
same,normalized growth,"locus YHR027C, strain rpn1, stronger effect = lower value",0.0663 (active)
same,normalized growth,"locus YHR030C, strain SLT2, stronger effect = lower value",0.0959 (active)
same,normalized growth,"locus YHR079C, strain IRE1, stronger effect = lower value",0.1 (active)
same,normalized growth,"locus YHR142W, strain chs7, stronger effect = lower value",0.0702 (active)
same,normalized growth,"locus YJL092W, strain hpr5, stronger effect = lower value",0.0602 (active)
same,normalized growth,"locus YJL095W, strain BCK1 (second series), stronger effect = lower value",0.0568 (active)
same,normalized growth,"locus YJL095W, strain BCK1, stronger effect = lower value",0.0941 (active)
same,normalized growth,"locus YJL115W, strain asf1, stronger effect = lower value",0.0785 (active)
same,normalized growth,"locus YJL129C, strain trk1, stronger effect = lower value",0.083 (active)
same,normalized growth,"locus YJL154C, strain vps35, stronger effect = lower value",0.0627 (active)
same,normalized growth,"locus YJL164C, strain tpk1, stronger effect = lower value",0.0565 (active)
same,normalized growth,"locus YJL166W, strain qcr8, stronger effect = lower value",0.0582 (active)
same,normalized growth,"locus YJL187C, strain SWE1, stronger effect = lower value",0.0583 (active)
same,normalized growth,"locus YJR066W, strain TOR1, stronger effect = lower value",0.00105 (active)
same,normalized growth,"locus YKL160W, strain elf1, stronger effect = lower value",0.0628 (active)
same,normalized growth,"locus YKR026C, strain gcn3, stronger effect = lower value",0.0857 (active)
same,normalized growth,"locus YKR091W, strain srl3, stronger effect = lower value",0.063 (active)
same,normalized growth,"locus YLL001W, strain dnm1, stronger effect = lower value",0.0594 (active)
same,normalized growth,"locus YLL026W, stronger effect = lower value",0.0565 (active)
same,normalized growth,"locus YLL041C, strain sdh2, stronger effect = lower value",0.0584 (active)
same,normalized growth,"locus YLR027C, strain aat2, stronger effect = lower value",0.056 (active)
same,normalized growth,"locus YLR113W, strain HOG1, stronger effect = lower value",0.116 (active)
same,normalized growth,"locus YLR221C, strain rsa3, stronger effect = lower value",0.0587 (active)
same,normalized growth,"locus YLR258W, strain gsy2, stronger effect = lower value",0.0578 (active)
same,normalized growth,"locus YLR262C, strain YPT6 (second series), stronger effect = lower value",0.0827 (active)
same,normalized growth,"locus YLR320W, strain mms22, stronger effect = lower value",0.0745 (active)
same,normalized growth,"locus YLR342W, strain FKS1, stronger effect = lower value",0.0654 (active)
same,normalized growth,"locus YLR357W, strain rsc2, stronger effect = lower value",0.123 (active)
same,normalized growth,"locus YLR370C, strain arc18, stronger effect = lower value",0.0626 (active)
same,normalized growth,"locus YLR384C, strain iki3, stronger effect = lower value",0.0638 (active)
same,normalized growth,"locus YML120C, strain ndi1, stronger effect = lower value",0.0575 (active)
same,normalized growth,"locus YMR058W, strain fet3, stronger effect = lower value",0.0611 (active)
same,normalized growth,"locus YMR125W, strain sto1, stronger effect = lower value",0.0751 (active)
same,normalized growth,"locus YMR129W, stronger effect = lower value",0.0593 (active)
same,normalized growth,"locus YMR205C, strain PFK2, stronger effect = lower value",0.077 (active)
same,normalized growth,"locus YMR231W, strain pep5, stronger effect = lower value",0.0735 (active)
same,normalized growth,"locus YNL071W, strain lat1, stronger effect = lower value",0.0603 (active)
same,normalized growth,"locus YNL183C, strain NPR1, stronger effect = lower value",0.00606 (active)
same,normalized growth,"locus YNL209W, strain ssb2, stronger effect = lower value",0.0636 (active)
same,normalized growth,"locus YNL248C, strain rpa49, stronger effect = lower value",0.0637 (active)
same,normalized growth,"locus YNL322C, strain KRE1 (second series), stronger effect = lower value",0.0917 (active)
same,normalized growth,"locus YNR049C, strain mso1, stronger effect = lower value",0.0601 (active)
same,normalized growth,"locus YOR001W, strain rrp6, stronger effect = lower value",0.0618 (active)
same,normalized growth,"locus YOR070C, strain gyp1, stronger effect = lower value",0.0602 (active)
same,normalized growth,"locus YOR080W, strain dia2, stronger effect = lower value",0.0718 (active)
same,normalized growth,"locus YOR083W, strain WHI5, stronger effect = lower value",0.0613 (active)
same,normalized growth,"locus YOR106W, strain vam3, stronger effect = lower value",0.0579 (active)
same,normalized growth,"locus YOR231W, strain MKK1, stronger effect = lower value",0.101 (active)
same,normalized growth,"locus YOR265W, strain rbl2, stronger effect = lower value",0.062 (active)
same,normalized growth,"locus YOR270C, strain vph1, stronger effect = lower value",0.0796 (active)
same,normalized growth,"locus YOR290C, strain snf2, stronger effect = lower value",0.0616 (active)
same,normalized growth,"locus YPL051W, strain arl3, stronger effect = lower value",0.0737 (active)
same,normalized growth,"locus YPL078C, strain atp4, stronger effect = lower value",0.0674 (active)
same,normalized growth,"locus YPL106C, strain sse1, stronger effect = lower value",0.0858 (active)
same,normalized growth,"locus YPL240C, strain hsp82, stronger effect = lower value",0.0583 (active)
same,normalized growth,"locus YPL256C, strain CLN2, stronger effect = lower value",0.117 (active)
